{
  "source": "PubChem BioAssay (NCATS)",
  "key": {"[1]": {"target": "Pyruvate kinase PKM (Homo sapiens) (UniProt P14618)", "sequence (P14618 whole entry, looked up)": "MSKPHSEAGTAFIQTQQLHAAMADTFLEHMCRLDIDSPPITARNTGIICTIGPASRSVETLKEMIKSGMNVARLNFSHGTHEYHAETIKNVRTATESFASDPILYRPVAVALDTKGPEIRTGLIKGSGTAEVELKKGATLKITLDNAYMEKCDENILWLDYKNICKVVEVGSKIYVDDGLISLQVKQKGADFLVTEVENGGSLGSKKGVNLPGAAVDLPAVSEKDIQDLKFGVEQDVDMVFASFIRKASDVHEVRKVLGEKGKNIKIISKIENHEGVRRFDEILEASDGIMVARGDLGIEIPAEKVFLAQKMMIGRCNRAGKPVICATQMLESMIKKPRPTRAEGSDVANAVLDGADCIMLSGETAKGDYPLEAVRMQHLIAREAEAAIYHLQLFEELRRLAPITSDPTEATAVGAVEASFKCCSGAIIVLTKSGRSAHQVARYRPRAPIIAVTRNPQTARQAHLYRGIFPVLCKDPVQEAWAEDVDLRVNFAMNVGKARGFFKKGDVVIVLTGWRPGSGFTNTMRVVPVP", "experiment": "qHTS Assay for Inhibitors of Human Muscle Pyruvate Kinase (AID 958)", "conditions": "purified human PKM enzyme activity; series mostly up to 57.5 µM", "method_in_brief": "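Enzyme was run at intermediate activity so both inhibitors and activators could be detected. ATP formed from ADP and PEP by 0.1 nM human PKM2 during a 1 h room-temperature incubation was quantified by coupled luciferase luminescence.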"}, "[2]": {"target": "Tumor susceptibility gene 101 protein (Homo sapiens) (UniProt Q99816)", "sequence (Q99816 whole entry, looked up)": "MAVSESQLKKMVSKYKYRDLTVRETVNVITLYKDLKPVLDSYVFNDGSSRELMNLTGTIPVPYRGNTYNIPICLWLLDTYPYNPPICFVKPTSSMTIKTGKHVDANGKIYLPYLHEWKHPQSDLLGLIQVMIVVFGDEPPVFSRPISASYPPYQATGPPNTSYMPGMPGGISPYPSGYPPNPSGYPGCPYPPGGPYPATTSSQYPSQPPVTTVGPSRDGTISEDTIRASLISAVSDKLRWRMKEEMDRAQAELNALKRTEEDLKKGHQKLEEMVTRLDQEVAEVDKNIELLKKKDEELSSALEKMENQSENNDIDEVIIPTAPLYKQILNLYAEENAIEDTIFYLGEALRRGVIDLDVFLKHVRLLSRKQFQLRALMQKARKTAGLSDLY", "experiment": "qHTS Assay for Iinhibitors of HIV-1 Budding by Blocking the Interaction of PTAP/TSG101: Hit Validation (AID 651600); also: nearly all actives have a fitted effect of over 70% in size", "conditions": "PTAP peptide/TSG101 UEV interaction, biochemical assay; series mostly up to 57.5 µM", "method_in_brief": "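Measuring PTAP–Tsg101 interaction by FP: protein at 10 uM and fluorescent peptide at 50 nM (final), buffer 10 mM HEPES pH 7.5 with 0.15 M NaCl, 3 mM EDTA, 0.1 mM TCEP, 0.01% Tween 20; 20 min incubation, r.t.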"}, "[3]": {"target": "Androgen receptor (Homo sapiens) (UniProt P10275)", "sequence (P10275 whole entry, looked up)": "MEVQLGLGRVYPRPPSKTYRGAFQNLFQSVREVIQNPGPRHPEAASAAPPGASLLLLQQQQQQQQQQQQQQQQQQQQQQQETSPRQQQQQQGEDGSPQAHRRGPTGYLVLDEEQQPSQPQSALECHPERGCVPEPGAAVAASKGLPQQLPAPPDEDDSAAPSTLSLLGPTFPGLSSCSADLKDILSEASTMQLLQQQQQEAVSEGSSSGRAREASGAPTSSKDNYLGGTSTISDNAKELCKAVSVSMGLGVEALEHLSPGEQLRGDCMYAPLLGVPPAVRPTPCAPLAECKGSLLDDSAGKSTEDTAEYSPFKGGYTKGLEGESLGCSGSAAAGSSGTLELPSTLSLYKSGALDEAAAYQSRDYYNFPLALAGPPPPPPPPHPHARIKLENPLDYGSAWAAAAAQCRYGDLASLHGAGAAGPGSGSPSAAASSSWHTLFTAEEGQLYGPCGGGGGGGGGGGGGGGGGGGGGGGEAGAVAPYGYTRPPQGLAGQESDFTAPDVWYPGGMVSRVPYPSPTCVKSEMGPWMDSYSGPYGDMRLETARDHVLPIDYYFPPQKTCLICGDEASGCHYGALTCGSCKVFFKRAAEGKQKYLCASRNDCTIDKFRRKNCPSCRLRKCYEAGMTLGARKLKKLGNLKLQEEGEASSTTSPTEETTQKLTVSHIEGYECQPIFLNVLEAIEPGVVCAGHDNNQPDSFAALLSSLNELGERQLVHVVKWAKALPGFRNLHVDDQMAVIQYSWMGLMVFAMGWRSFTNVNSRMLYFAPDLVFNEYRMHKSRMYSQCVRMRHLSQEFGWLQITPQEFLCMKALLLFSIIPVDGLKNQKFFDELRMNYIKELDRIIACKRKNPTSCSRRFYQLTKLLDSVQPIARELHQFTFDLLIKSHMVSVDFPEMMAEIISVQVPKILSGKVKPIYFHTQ", "experiment": "qHTS assay for small molecule antagonists of androgen receptor signaling (AID 588516; active = well fitted curve in the direction sought with a large enough effect in the signal ratio, with a control signal flat, not every such curve was filed as active; the % refers to the signal ratio; also: potency is read from the fitted curve at half-maximal effect)", "conditions": "AR-UAS-bla HEK293, beta-lactamase ratio, antagonist mode, 16 h; series mostly up to 76.8 µM", "method_in_brief": "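Compounds tested in titration against 10 nM R1881 in AR-responsive bla reporter HEK 293 cells; CCF4 fluorescence (460/530 nm) after 16 h exposure gave IC50 and efficacy.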"}, "[4]": {"target": "Pyruvate kinase (Leishmania mexicana) (UniProt Q27686)", "sequence (Q27686 2-499 E452W)": "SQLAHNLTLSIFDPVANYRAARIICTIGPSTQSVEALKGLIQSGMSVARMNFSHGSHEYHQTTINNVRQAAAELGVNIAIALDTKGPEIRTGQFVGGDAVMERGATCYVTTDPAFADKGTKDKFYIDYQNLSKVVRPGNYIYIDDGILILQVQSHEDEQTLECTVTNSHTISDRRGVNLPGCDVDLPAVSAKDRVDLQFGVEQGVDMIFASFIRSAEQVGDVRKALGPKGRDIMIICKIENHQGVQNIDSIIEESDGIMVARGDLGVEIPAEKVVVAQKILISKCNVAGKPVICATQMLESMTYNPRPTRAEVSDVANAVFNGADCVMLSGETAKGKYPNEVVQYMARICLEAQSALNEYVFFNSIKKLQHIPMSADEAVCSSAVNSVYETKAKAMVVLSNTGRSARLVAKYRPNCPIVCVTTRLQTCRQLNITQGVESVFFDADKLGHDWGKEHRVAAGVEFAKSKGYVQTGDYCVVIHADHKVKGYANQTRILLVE", "experiment": "qHTS Validation Assay for Activators of Leishmania Mexicana Pyruvate Kinase (AID 959)", "conditions": "purified L. mexicana pyruvate kinase, enzyme activity; series mostly up to 57.5 µM", "method_in_brief": "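Purified LmPYK (E451W mutant, 0.2 nM) was incubated 1 h at room temperature with 0.5 mM PEP and 0.1 mM ADP in 50 mM imidazole pH 7.2, 50 mM KCl, 7 mM MgCl2; ATP formed was read by PKLight luminescence, normalized to DMSO wells.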"}, "[5]": {"experiment": "Confirmation and Secondary Assay for Modulators of Hemoglobin Beta Chain Splicing at IVS2 654 locus (AID 910);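 also: HeLa cells stably carrying EGFP split by mutant beta-globin IVS2-654 intron; per-well total GFP intensity by laser scanning cytometry after 2-day treatment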", "conditions": "HeLa EGFP-654 splicing reporter, GFP fluorescence, 48 h; series mostly up to 46.1 µM", "method_in_brief": "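Readout: per-well total peak green fluorescence (488 nm ex, 500–520 nm em) from objects 5–250 µm, reflecting correct splicing of an EGFP-654 reporter. Compounds were applied for 2 days at 37 °C to overnight-plated HeLa EGFP-654 cells; controls were DMSO and 500 nM IVS2-654 PNA.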"}, "[6]": {"experiment": "Confirmation and Secondary Assay for Modulators of Hemoglobin Beta Chain Splicing at IVS2 705 locus (AID 930);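 also: HeLa cells stably expressing the EGFP-705 splicing reporter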", "conditions": "HeLa EGFP-705 splicing reporter, GFP fluorescence, 48 h; series mostly up to 46.1 µM", "method_in_brief": "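Restored EGFP fluorescence after 2-day compound exposure reports splicing correction in IVS2-705 EGFP reporter HeLa cells; positive control was 500 nM splice-blocking PNA oligo. Signal measured as well total peak GFP intensity (488 nm excitation).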"}},
  "note": "Inconclusive results are not listed. A call without a number means that no potency is given here. More than one record can exist for a structure, and the calls need not agree. Calls of active or inactive are those of the source. Unless noted, calls follow the shape of the dose curve; as a rule, active = well fitted curve in the direction sought with a large enough effect; inconclusive = small, poorly fitted or top-dose-only effect, or another doubt; inactive = no such curve, though single readings can be large; an effect the other way counts as inactive or inconclusive.",
  "data": [
    {"smiles": "C[C@]12Cc3cn4c(nc3C=C1CC[C@H]1[C@@H]2CC[C@@]2(C)[C@H]1CC[C@@]2(O)C#N)nc1ccccc14", "values": [
      {"measurement": "Potency", "setting": "[1]", "result": "inactive"}
    ]},
    {"smiles": "CN1CC=C2C(C#N)=C(N)C(C#N)(C#N)C(c3ccncc3)C2C1", "note": "(stereo unspecified)", "values": [
      {"measurement": "Potency", "setting": "[2]", "result": "inactive"}
    ]},
    {"smiles": "N#CC(Cl)Cl", "values": [
      {"measurement": "Potency", "setting": "[3]", "result": "inactive"}
    ]},
    {"smiles": "O=C1C2(Cl)C3(Cl)C4(Cl)C(Cl)(Cl)C5(Cl)C3(Cl)C1(Cl)C5(Cl)C24Cl", "note": "(stereo unspecified)", "values": [
      {"measurement": "Potency", "setting": "[3]", "result": "44.7 µM (active) and inactive"}
    ]},
    {"smiles": "Oc1c(Br)c(Br)c(Br)c(Br)c1Br", "values": [
      {"measurement": "Potency", "setting": "[3]", "result": "inactive"}
    ]},
    {"smiles": "O=[N+]([O-])C(Br)Br", "values": [
      {"measurement": "Potency", "setting": "[3]", "result": "inactive"}
    ]},
    {"smiles": "CN[C@@H](C)[C@@H](O)c1ccccc1", "values": [
      {"measurement": "Potency", "setting": "[1]", "result": "7.94 µM (active)"},
      {"measurement": "outcome", "setting": "[4]", "result": "inactive"}
    ]},
    {"smiles": "COc1ccc2c(c1O)-c1c(OC)c(OC)cc3c1[C@@H](C2)N(C)CC3", "values": [
      {"measurement": "Potency", "setting": "[5]", "result": "inactive"},
      {"measurement": "outcome", "setting": "[6]", "result": "inactive"}
    ]},
    {"smiles": "Oc1cc2c(cc1O)[C@H]1c3ccccc3CN[C@@H]1CC2", "values": [
      {"measurement": "Potency", "setting": "[1]", "result": "inactive"}
    ]}
  ]
}
